Here are results for 88 sequences from the supplement of paper PMC12636033.

± gives the standard deviation of the averaged measurements. Over roughly 33,000 sequences, “E-score (rank enrichment, -0.5 to 0.5)” has its median near -0.0043; the highest 2% begin near 0.24. This is one part of a sample in which the highest values are shown more often than they occur.

The test system of the assay is 2Sp-muMax20 (muMax20 with two 2,6-bis(methyl)pyridine Cys staples). Nature of the assay: PBM 8-mer E-score (E-score (rank enrichment, -0.5 to 0.5)); higher = stronger preferential binding. On the procedure: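 Protein binding microarray (universal PBM chip covering all 10-mers in fixed probe flanks) with chemically synthesized human Max(13-93) bHLH-LZ analogs (not full-length Max) bearing noncanonical residues (hArg, Tha, Aib, Nle at 65) and aromatic Cys staples. Read-out per 8-mer (and its reverse complement): E-score (rank-based enrichment, -0.5 to 0.5) and Z-score of median probe intensity.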
For AATATTAT, the “PBM 8-mer E-score” value is 0.246 ± 0.036.

TGGTATAA: the “PBM 8-mer E-score” value was 0.219 ± 0.019.

For CTATATAC, the “PBM 8-mer E-score” value was found to be 0.204 ± 0.022.

On to CCTGAAGC, for which the “PBM 8-mer E-score” value was -0.0531 ± 0.025.

Turning to CCCATAAG, the “PBM 8-mer E-score” value turned out to be 0.182 ± 0.018.

Consider CCCATAGA, for which the “PBM 8-mer E-score” value is 0.11 ± 0.015.

On to CGCCTATC, for which the “PBM 8-mer E-score” value was found to be 0.0914 ± 0.054.

AACGCCTT: the “PBM 8-mer E-score” value was found to be -0.0913 ± 0.021.

As to CGCATGCG, the “PBM 8-mer E-score” value amounted to 0.286 ± 0.02.

For CCAGCAGG, the “PBM 8-mer E-score” value came to -0.054 ± 0.077.

For the sequence CGCCCCAG, the “PBM 8-mer E-score” value was 0.0339 ± 0.02.

In the case of CCACCCCA, the “PBM 8-mer E-score” value is 0.254 ± 0.043.

For AAATGTAG, the “PBM 8-mer E-score” value came out at 0.134 ± 0.1.

CGTGGCAA: the “PBM 8-mer E-score” value is -0.135 ± 0.016.

Take AATTAGTA: the “PBM 8-mer E-score” value stood at 0.268 ± 0.0095.

With CTTCGTTC, the “PBM 8-mer E-score” value is -0.0473 ± 0.038.

In the case of CGATGTGA, the “PBM 8-mer E-score” value was 0.0746 ± 0.018.

With ACAGACGG, the “PBM 8-mer E-score” value came to -0.07 ± 0.089.

Turning to GTGGGCGA, the “PBM 8-mer E-score” value was 0.263 ± 0.088.

Turning to CACGTGTA, the “PBM 8-mer E-score” value turned out to be 0.389 ± 0.023.

Consider CTTCTTTA, for which the “PBM 8-mer E-score” value was found to be 0.245 ± 0.01.

On to ATAAGGAC, for which the “PBM 8-mer E-score” value is 0.0211 ± 0.092.

Turning to ATGCATGC, the “PBM 8-mer E-score” value turned out to be 0.262 ± 0.048.

As for CTAGGGGC, the “PBM 8-mer E-score” value was found to be 0.0163 ± 0.073.

As to AATATATT, the “PBM 8-mer E-score” value is 0.2823 ± 0.0018.

Consider TCGTACAA, for which the “PBM 8-mer E-score” value was 0.1 ± 0.042.

Regarding TCACGTGA, the “PBM 8-mer E-score” value was determined as 0.438 ± 0.0011.

On to AATTAATC, for which the “PBM 8-mer E-score” value was 0.207 ± 0.009.

Take GCATAAGA: the “PBM 8-mer E-score” value stood at 0.0752 ± 0.0016.

With ACATCGAG, the “PBM 8-mer E-score” value is 0.0846 ± 0.046.

CTGCATGC: the “PBM 8-mer E-score” value was 0.0733 ± 0.071.

For ACGTCGCA, the “PBM 8-mer E-score” value was -0.0865 ± 0.15.

For GGTACAAA, the “PBM 8-mer E-score” value stood at 0.0427 ± 0.053.

CATGCGAC: the “PBM 8-mer E-score” value is 0.308 ± 0.019.

Consider AAATAGAT, for which the “PBM 8-mer E-score” value worked out at 0.227 ± 0.023.

For CCCGCCAG, the “PBM 8-mer E-score” value was found to be -0.131 ± 0.01.

Regarding AAAATGCC, the “PBM 8-mer E-score” value is -0.0688 ± 0.037.

ATTATACG: the “PBM 8-mer E-score” value came out at 0.125 ± 0.014.

With ACCGGTAG, the “PBM 8-mer E-score” value is -0.253 ± 0.036.

On to GAACGTGA, for which the “PBM 8-mer E-score” value was -0.0484 ± 0.032.

Turning to ACGATGGA, the “PBM 8-mer E-score” value is -0.164 ± 0.01.

GGTATCTA: the “PBM 8-mer E-score” value was -0.00749 ± 0.008.

Regarding ATTATATG, the “PBM 8-mer E-score” value is 0.198 ± 0.017.

Consider GAAATTTC, for which the “PBM 8-mer E-score” value is 0.114 ± 0.052.

For AAACGAGG, the “PBM 8-mer E-score” value was 0.0592 ± 0.027.

Consider AACCCCAC, for which the “PBM 8-mer E-score” value amounted to 0.136 ± 0.032.

With CATTCTTA, the “PBM 8-mer E-score” value was 0.145 ± 0.085.

As to AACACATA, the “PBM 8-mer E-score” value was found to be 0.257 ± 0.046.

As for GCGATGGA, the “PBM 8-mer E-score” value was -0.138 ± 0.0024.

Regarding GATTAACA, the “PBM 8-mer E-score” value was 0.174 ± 0.046.

Regarding AATCCAGA, the “PBM 8-mer E-score” value was 0.124 ± 0.08.

For the sequence ATGTAGAA, the “PBM 8-mer E-score” value stood at 0.246 ± 0.053.

With AATGTATC, the “PBM 8-mer E-score” value stood at 0.151 ± 0.022.

Regarding ACTATTAA, the “PBM 8-mer E-score” value was found to be 0.157 ± 0.022.

On to CCCCTCCA, for which the “PBM 8-mer E-score” value stood at 0.236 ± 0.033.

For TATATACA, the “PBM 8-mer E-score” value came to 0.11 ± 0.072.

Regarding TAATACGA, the “PBM 8-mer E-score” value was -0.0384 ± 0.02.

Regarding AAGTTTCG, the “PBM 8-mer E-score” value was 0.0139 ± 0.064.

As for CATTAAGA, the “PBM 8-mer E-score” value worked out at 0.237 ± 0.056.

Regarding GCGTGCAC, the “PBM 8-mer E-score” value turned out to be 0.204 ± 0.017.

As for CGAACATC, the “PBM 8-mer E-score” value is 0.00373 ± 0.037.

Consider AGCGCGTC, for which the “PBM 8-mer E-score” value came out at -0.117 ± 0.097.

For AACCCCCA, the “PBM 8-mer E-score” value was -0.297 ± 0.061.

Consider TTGCGCAA, for which the “PBM 8-mer E-score” value was 0.344 ± 0.0038.

Consider ATTTAAAG, for which the “PBM 8-mer E-score” value was found to be 0.0431 ± 0.059.

AGATTATG: the “PBM 8-mer E-score” value came to -0.00069 ± 0.061.

In the case of AAAATGCA, the “PBM 8-mer E-score” value was 0.145 ± 0.012.

For AATAATAC, the “PBM 8-mer E-score” value was -0.0356 ± 0.042.

Consider AATAACAC, for which the “PBM 8-mer E-score” value is 0.134 ± 0.04.

For AGTAACAG, the “PBM 8-mer E-score” value came to 0.09 ± 0.031.

Consider ACGCGAAT, for which the “PBM 8-mer E-score” value is 0.0678 ± 0.068.

As to GTTCTCTA, the “PBM 8-mer E-score” value came out at -0.185 ± 0.098.

ACGAACTA: the “PBM 8-mer E-score” value stood at -0.0202 ± 0.1.

In the case of CAGTGGCA, the “PBM 8-mer E-score” value amounted to -0.004 ± 0.031.

Consider ATGGTAAT, for which the “PBM 8-mer E-score” value came out at 0.0649 ± 0.056.

As to AACAAAAA, the “PBM 8-mer E-score” value stood at -0.0104 ± 0.045.

In the case of ATGCGCAG, the “PBM 8-mer E-score” value came to 0.0186 ± 0.025.

CCGAGCTC: the “PBM 8-mer E-score” value was determined as -0.137 ± 0.0056.

Take ACATAGCA: the “PBM 8-mer E-score” value amounted to 0.236 ± 0.05.

Turning to TAAATAGA, the “PBM 8-mer E-score” value is 0.000425 ± 0.01.

As for AGCAACAG, the “PBM 8-mer E-score” value turned out to be -0.0291 ± 0.074.

Take ACCCACGT: the “PBM 8-mer E-score” value came to 0.284 ± 0.0034.

CGTTAACA: the “PBM 8-mer E-score” value stood at 0.0471 ± 0.048.

On to CAGAAAAC, for which the “PBM 8-mer E-score” value was 0.0606 ± 0.042.

As to GAAATGCA, the “PBM 8-mer E-score” value stood at 0.135 ± 0.11.

Turning to GAACGCAC, the “PBM 8-mer E-score” value worked out at -0.0274 ± 0.025.

As for AGAAACAA, the “PBM 8-mer E-score” value is 0.23 ± 0.034.

Consider GAGTAAGC, for which the “PBM 8-mer E-score” value was found to be -0.0367 ± 0.065.
